Assay [1] is described as follows: qHTS assay to identify small molecule HDAC inhibitors (AID 1259364).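 Note: wild-type HCT-116 cells with endogenous class I/II HDAC activity; top concentration of the series differs between compounds; nearly all actives have a fitted effect of over 45% in size.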 Summed up:
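Read-out: luminescence of HDAC-Glo I/II reagent, 30 min RT, reflecting class I/II deacetylase activity in whole HCT-116 cells pre-exposed 2 h to DMSO-dissolved compounds.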

Assay [2] is described as follows: qHTS assay to identify small molecule HDAC inhibitors - cell viability counter screen (AID 1259365). Note: series mostly up to about 92 µM; nearly all actives have a fitted effect of over 50% in size. Summed up:
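To flag cytotoxic hits, 1,500 wild-type HCT-116 cells per well, plated the day before, receive test compounds for 2hr at 37 C before CellTiter-Glo reagent and a luminescence read.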

Assay [3] can be described thus: qHTS assay to identify small molecule agonists of the sonic hedgehog signaling (Shh) pathway - cell viability counter screen (AID 1259366). Note: nearly all actives have a fitted effect of over 50% in size. The essentials: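 Fluorescence from CellTiter-Fluor reports live cells in this counter screen. NIH/3T3-derived Gli1-Luc reporter cells receive test compounds for 24hr at 37C; reagent goes in at 23hr.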
Assay [4] can be described thus: qHTS assay to identify small molecule antagonists of the sonic hedgehog signaling (Shh) pathway - cell viability counter screen (AID 1259367). Note: nearly all actives have a fitted effect of over 55% in size. Summed up: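 Cells: 3T3 Gli1-Luc, 2,000/well, 4 hr pre-incubation. Compounds in DMSO, then conditioned medium. Incubation 24 hr, 37C, 5% CO2. CellTiter-Fluor at 23 hr, 1 hr, fluorescence.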
The nature of assay [5]: qHTS assay to identify small molecule agonists of the sonic hedgehog signaling (Shh) pathway (AID 1259368; calls by dose curve;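 note: NIH/3T3-derived 3T3Gli1-Luc cells carrying a stable Gli1-driven firefly luciferase reporter; series mostly up to about 92 µM; nearly all actives have a fitted effect of over 15% in size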). Summed up:
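A Gli1 transcriptional response element controlled firefly luciferase in 3T3Gli1-Luc cells. Compounds and a positive control were added 4 hr after plating, and cells were incubated a further 24 hr at 37 C before luminescence detection.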

A short description of assay [6]: qHTS assay to identify small molecule antagonists of the sonic hedgehog signaling (Shh) pathway (AID 1259369; calls by dose curve; note: nearly all actives have a fitted effect of over 45% in size; note: potency is the fitted concentration of half-maximal effect). Summed up: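 For antagonist detection, the reporter line received test compounds together with conditioned medium, incubated 24hr at 37 C, 5% CO2, then luminescence was recorded following 30min room-temperature luciferase reagent incubation.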
Assay [7] deals with Estrogen receptor beta (Homo sapiens) (UniProt Q92731). Nature of the assay: qHTS assay to identify small molecule agonists of the estrogen receptor beta (ER-beta) signaling pathway (AID 1259377; active = well fitted activation curve with a large enough effect in the signal ratio in the repeat runs, not every such curve was filed as active; the % refers to the signal ratio; note: potency is the fitted concentration of half-maximal effect). The essentials: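 Screening used GripTite ER-beta-UAS-bla cells held in 2% charcoal-stripped FBS medium. After overnight (16 hr) compound incubation at 37C, beta-lactamase activity was detected with a FRET substrate by fluorescence.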
Chain of Estrogen receptor beta (Homo sapiens) (Q92731 whole entry, looked up): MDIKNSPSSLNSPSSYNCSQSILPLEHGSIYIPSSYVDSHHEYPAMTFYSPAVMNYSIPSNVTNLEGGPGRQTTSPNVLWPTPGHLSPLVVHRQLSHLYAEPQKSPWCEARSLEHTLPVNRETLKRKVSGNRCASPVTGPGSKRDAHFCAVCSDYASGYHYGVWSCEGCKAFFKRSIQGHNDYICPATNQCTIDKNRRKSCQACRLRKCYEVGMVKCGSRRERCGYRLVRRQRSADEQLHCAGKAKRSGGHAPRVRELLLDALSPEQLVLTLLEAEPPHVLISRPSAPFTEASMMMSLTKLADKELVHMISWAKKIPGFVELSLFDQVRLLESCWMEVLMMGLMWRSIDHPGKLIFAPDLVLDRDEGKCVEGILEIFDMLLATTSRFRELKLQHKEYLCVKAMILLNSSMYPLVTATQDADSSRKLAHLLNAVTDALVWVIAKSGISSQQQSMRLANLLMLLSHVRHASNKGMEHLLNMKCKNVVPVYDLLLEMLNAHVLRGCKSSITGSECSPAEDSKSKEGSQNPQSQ

Assay [8] is described as follows: qHTS assay to identify small molecule agonists of the androgen receptor (AR) signaling pathway in the presence of an antagonist - cell viability counter screen (AID 1259379).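 Note: MDA-kb2 human breast cancer cells carrying an MMTV luciferase reporter; series mostly up to about 92 µM; nearly all actives have a fitted effect of over 25% in size.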 Summed up:
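Seed MDA-kb2 at 3,000 cells/well; incubate 5 hr, 37C, 0% CO2. Add nilutamide to 3.0uM final, then pin compounds at 15 concentrations. Incubate 16 hr. Add CellTiter-Fluor at 15 hr, read fluorescence after 1 hr.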

A short description of assay [9]: qHTS assay to identify small molecule agonists of the estrogen receptor beta (ER-beta) signaling pathway - cell viability counter screen (AID 1259380). Note: nearly all actives have a fitted effect of over 30% in size. The essentials: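 CellTiter-Glo read, 30 min RT, same wells as bla assay; cells ER-beta-UAS-bla HEK293T; 16 hr compound, 37C; medium 2% charcoal-stripped FBS.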
Assay [10] in a line: qHTS assay to identify small molecule antagonists of the estrogen receptor beta (ER-beta) signaling pathway - cell viability counter screen (AID 1259382).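 Note: HEK293T cells carrying ER-beta-UAS-bla reporter stimulated with estradiol; series mostly up to about 92 µM; nearly all actives have a fitted effect of over 55% in size.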 Summed up: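 In this multiplexed counter screen, cells were seeded at 2,000 per well in medium with 2% charcoal-stripped FBS and incubated 6 hr before compound and 1nM final E2 were added. Sixteen hours later, ATP-based luminescence reported viability.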

Assay [11] in a line: qHTS assay to identify small molecule agonists or antagonists of the thyroid stimulating hormone receptor (TSHR) signaling pathway - wild type cell line counter screen (AID 1259384; calls by dose curve). The essentials: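 Counter screen in untransfected Hek293: compounds (15-point titration, triplicate) plus phosphodiesterase inhibitor Ro20-1724 added after 18 h plating; 30 min RT. Intracellular cAMP via competitive d2/cryptate immunoassay, 1 h incubation.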

In assay [12] the target is Thyrotropin receptor (Homo sapiens) (UniProt P16473). Nature of the assay: qHTS assay to identify small molecule antagonists of the thyroid stimulating hormone receptor (TSHR) signaling pathway (AID 1259385; calls by dose curve; note: nearly all actives have a fitted effect of over 20% in size). The essentials: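 Antagonist mode: compound-treated TSHR-expressing HEK293 cells were stimulated with 1.5 ng/mL TSH (final) in presence of Ro20-1724 for 30 min at RT. HTRF cAMP detection after 1 h; each compound tested at 15 concentrations, triplicate.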
Chain of Thyrotropin receptor (Homo sapiens) (P16473 whole entry, looked up): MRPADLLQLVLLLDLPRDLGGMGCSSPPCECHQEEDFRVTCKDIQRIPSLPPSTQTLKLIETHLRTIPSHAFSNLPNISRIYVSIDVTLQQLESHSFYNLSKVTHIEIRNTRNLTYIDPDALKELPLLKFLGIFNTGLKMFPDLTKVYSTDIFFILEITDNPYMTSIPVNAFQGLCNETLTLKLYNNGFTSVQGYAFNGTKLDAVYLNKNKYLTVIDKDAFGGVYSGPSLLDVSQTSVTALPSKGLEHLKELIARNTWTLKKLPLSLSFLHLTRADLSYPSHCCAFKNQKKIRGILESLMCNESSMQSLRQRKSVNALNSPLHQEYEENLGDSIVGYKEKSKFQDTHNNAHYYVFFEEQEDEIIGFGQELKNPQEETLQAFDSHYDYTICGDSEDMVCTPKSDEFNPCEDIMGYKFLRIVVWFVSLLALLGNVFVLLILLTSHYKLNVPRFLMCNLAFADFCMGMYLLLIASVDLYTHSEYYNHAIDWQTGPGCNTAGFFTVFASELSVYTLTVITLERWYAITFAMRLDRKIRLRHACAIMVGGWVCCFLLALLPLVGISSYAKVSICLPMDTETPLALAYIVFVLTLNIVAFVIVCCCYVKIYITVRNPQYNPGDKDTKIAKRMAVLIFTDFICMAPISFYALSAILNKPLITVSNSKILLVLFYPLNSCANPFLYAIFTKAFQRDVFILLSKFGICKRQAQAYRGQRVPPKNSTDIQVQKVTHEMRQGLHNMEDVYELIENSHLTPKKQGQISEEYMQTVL

Assay [13] in a line: qHTS assay to identify small molecule agonists of the estrogen receptor alpha (ER-alpha) signaling pathway in the presence of an antagonist - cell viability counter screen (AID 1259386).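 Note: series mostly up to about 92 µM; cells exposed to compounds for 22 h at 37 °C before the viability read; nearly all actives have a fitted effect of over 30% in size.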 The essentials:
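Viability counter screen using VM7Luc4E2 (full-length ER-alpha, four ERE-luciferase). The cells were treated with compounds alongside ICI-182,780 10.0nM for 22hr, and live-cell protease fluorescence was quantified with CellTiter-Fluor.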

Assay [14] deals with Progesterone receptor (Homo sapiens) (UniProt P06401). Nature of the assay: qHTS assay to identify small molecule agonists of the progesterone receptor (PR) signaling pathway (AID 1346784; calls by dose curve; note: nearly all actives have a fitted effect of over 30% in size). The essentials: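 Seed PR-UAS-bla HEK 293T cells (2% charcoal-stripped FBS), incubate 6 hr at 37C; add compounds in DMSO, 16 hr at 37C; add LiveBLAzer B/G substrate, 2 hr RT; read fluorescence intensity.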
Chain of Progesterone receptor (Homo sapiens) (P06401 whole entry, looked up): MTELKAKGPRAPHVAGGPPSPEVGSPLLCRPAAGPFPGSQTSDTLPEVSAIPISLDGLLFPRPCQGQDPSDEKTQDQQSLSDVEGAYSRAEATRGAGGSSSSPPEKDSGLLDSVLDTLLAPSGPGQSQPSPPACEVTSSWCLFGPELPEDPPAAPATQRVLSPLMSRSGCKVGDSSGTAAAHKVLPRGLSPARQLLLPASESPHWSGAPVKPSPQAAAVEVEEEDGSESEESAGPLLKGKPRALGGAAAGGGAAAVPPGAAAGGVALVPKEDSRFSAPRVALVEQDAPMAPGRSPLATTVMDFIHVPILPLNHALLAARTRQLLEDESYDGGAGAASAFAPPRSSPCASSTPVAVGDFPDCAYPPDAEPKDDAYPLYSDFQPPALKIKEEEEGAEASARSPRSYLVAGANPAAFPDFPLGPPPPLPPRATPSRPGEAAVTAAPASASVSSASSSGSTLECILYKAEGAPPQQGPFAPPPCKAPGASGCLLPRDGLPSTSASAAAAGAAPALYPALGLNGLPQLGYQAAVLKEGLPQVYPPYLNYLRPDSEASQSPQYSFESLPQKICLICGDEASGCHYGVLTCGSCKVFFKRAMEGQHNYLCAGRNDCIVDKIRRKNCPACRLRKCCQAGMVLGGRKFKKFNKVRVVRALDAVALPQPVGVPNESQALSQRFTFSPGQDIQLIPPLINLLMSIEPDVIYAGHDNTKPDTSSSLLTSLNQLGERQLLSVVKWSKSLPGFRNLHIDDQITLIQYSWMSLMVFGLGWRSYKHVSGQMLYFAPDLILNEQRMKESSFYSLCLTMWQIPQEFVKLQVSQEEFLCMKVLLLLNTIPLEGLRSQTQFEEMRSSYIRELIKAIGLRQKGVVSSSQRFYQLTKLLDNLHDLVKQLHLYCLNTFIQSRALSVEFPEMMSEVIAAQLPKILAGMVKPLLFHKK

The nature of assay [15]: qHTS assay to identify small molecule phospholipidosis (PLD) inducers (AID 1259344; active = well fitted curve in the direction sought with a large enough effect; an effect the other way counts as inactive or inconclusive). Summed up: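 Phospholipidosis is scored by imaging LipidTOX-stained pits in HepG2 cells exposed to compound for 24 h at 37 C; pit counts and integrated intensities per well and per cell serve as outputs.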
Assay [16] concerns the target Estrogen receptor beta (Homo sapiens) (UniProt Q92731). Nature of the assay: qHTS assay to identify small molecule antagonists of the estrogen receptor beta (ER-beta) signaling pathway (AID 1259378; active = well fitted inhibition curve with a large enough effect in the signal ratio in the repeat runs, not every such curve was filed as active; the % refers to the signal ratio). The essentials:
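Antagonist mode: compounds added to beta-lactamase reporter HEK293T ER-beta-UAS cells stimulated with E2 (1nM final), 16 hr at 37C. LiveBLAzer B/G FRET substrate, 2 hours room temperature, fluorescence read-out.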

The target of assay [17] is Progesterone receptor (Homo sapiens) (UniProt P06401). Nature of the assay: qHTS assay to identify small molecule antagonists of the progesterone receptor (PR) signaling pathway (AID 1346795; active = well fitted inhibition curve with a large enough effect in the signal ratio in the repeat runs, not every such curve was filed as active; the % refers to the signal ratio). Summed up:
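Screening used a GripTite HEK293T line with PR-responsive UAS-beta-lactamase. Cells were challenged with compound in the presence of 1 nM R5020 final for 16 hr at 37C; B/G FRET substrate, 2 hr room temperature, fluorescence.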

The target of assay [18] is Androgen receptor (Homo sapiens) (UniProt P10275). Nature of the assay: qHTS assay to identify small molecule agonists of the androgen receptor (AR) signaling pathway in the presence of an antagonist (AID 1259381; calls by dose curve; note: nearly all actives have a fitted effect of over 15% in size). Summed up: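 Test compounds at 15 concentrations were incubated for 16hr with MDA-kb2 reporter cells in presence of 3.0uM nilutamide (final). Signal: ONE-Glo luciferase luminescence.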
Chain of Androgen receptor (Homo sapiens) (P10275 whole entry, looked up): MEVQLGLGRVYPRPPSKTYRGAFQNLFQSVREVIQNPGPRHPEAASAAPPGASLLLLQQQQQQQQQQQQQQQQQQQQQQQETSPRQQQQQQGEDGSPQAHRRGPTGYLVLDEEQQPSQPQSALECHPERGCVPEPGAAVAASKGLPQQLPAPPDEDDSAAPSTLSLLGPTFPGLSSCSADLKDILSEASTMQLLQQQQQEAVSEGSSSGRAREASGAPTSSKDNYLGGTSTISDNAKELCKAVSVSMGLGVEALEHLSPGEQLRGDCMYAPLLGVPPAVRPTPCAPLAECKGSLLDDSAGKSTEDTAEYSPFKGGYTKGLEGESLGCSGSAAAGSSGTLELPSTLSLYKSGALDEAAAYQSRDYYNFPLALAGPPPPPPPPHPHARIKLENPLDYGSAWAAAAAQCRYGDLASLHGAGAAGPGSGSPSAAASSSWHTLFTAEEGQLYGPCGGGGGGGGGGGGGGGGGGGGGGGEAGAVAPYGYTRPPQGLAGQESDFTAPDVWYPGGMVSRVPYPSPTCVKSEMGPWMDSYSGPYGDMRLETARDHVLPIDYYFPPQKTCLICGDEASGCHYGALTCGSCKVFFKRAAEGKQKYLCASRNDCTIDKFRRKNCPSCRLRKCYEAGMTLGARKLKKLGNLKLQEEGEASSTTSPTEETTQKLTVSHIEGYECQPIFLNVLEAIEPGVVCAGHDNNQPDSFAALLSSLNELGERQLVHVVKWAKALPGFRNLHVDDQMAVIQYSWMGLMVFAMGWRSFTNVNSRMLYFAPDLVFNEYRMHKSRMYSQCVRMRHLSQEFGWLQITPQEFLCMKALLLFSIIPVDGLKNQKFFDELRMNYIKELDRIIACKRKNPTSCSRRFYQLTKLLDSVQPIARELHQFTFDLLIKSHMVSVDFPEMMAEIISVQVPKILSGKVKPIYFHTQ

Molecules are shown by their SMILES. Values joined by “and” are separate entries in the source; they are usually repeats but may differ in a detail not shown here. Equal entries are not always repeated. Inconclusive results are not listed. Some structures have more than one record in an assay (separate samples or runs), and their calls can disagree. Active and inactive are the calls of the source. Unless noted, calls come from the whole dose curve; as a rule, active = well fitted curve in the direction sought with a large enough effect in the repeat runs; inconclusive = weak or mixed curves; inactive = no such curve, though single readings can be large; an effect the other way counts as inactive or inconclusive.

On to `CCc1cccc(C)c1N(C(=O)CCl)C(C)COC` (centres undefined), for which the Potency entry in [1], in assay [3], in assay [4], in assay [6], in assay [7] and in [9] was “inactive” in each case. Further, the Potency result in [10] and in [12] was “inactive” each time. Moreover, the compound was called inactive in [2], in assay [5], in [8], in [11], in assay [13] and in assay [14].
With `C[C@]12CC[C@H]3[C@@H](CC[C@@]45O[C@@H]4C(O)=C(C#N)C[C@]35C)[C@@H]1CC[C@@H]2O`, the call in assay [15], in assay [2], in assay [5], in assay [16], in assay [8] and in assay [11] was inactive. Moreover, the outcome in assay [13] and in assay [14] was inactive. The Potency entry in assay [1], in assay [3], in [4], in [9], in assay [10] and in assay [12] was “inactive” each time. Also, the Potency in [6] was 27.3 µM (active) and 13.3 µM (active).
In the case of `CC(C)(C)OOC(=O)c1ccccc1`, the Potency entry in assay [1], in assay [3], in assay [4], in assay [6], in assay [9] and in [10] was “inactive” throughout. Moreover, the Potency entry in assay [17] is “inactive”. The compound was classed as inactive in assay [2], in assay [5], in [16], in assay [8], in [13] and in assay [14]. Also, the Potency in assay [7] was 61.2 µM (active) and inactive.
Turning to `OC(O)C(Cl)(Cl)Cl`, the result in assay [15], in [2], in assay [5], in [16], in [8] and in assay [11] was inactive. For the same compound, the outcome in assay [13] and in assay [14] was inactive. In addition, the Potency entry in assay [1], in assay [3], in assay [4], in assay [7], in assay [9] and in [10] was “inactive” throughout. Also, the Potency entry in assay [12] and in assay [17] was “inactive” each time.
Regarding `c1ccc2c(c1)oc1ccccc12`, the Potency result in assay [1], in assay [3], in assay [4], in assay [7], in assay [9] and in assay [10] was “inactive” throughout. Besides, the Potency result in assay [12] and in [17] was “inactive” in each case. Moreover, the compound was called inactive in assay [2], in assay [5], in assay [16], in [8], in assay [11] and in [13]. For the same compound, in assay [14], the compound was classed as inactive.
As to `Clc1cccc(Cl)c1Cl`, the Potency result in assay [1], in assay [3], in assay [4], in assay [6], in assay [9] and in assay [10] was “inactive” each time. The Potency result in assay [12] and in [17] was “inactive” in each case. The result in assay [2], in [5], in assay [8], in assay [11], in assay [13] and in assay [14] was inactive.
In the case of `CCNc1nc(NC(C)C)nc(SC)n1`, the Potency entry in [1], in [3], in [4], in assay [7], in assay [9] and in assay [10] was “inactive” each time. The Potency result in assay [12] and in assay [17] was “inactive” throughout. Further, the compound was classed as inactive in assay [2], in [5], in assay [16], in assay [8], in assay [18] and in assay [11]. For the same compound, the outcome in assay [13] and in assay [14] was inactive.
